The record followed here is PubChem BioAssay AID2284061 (EPA ToxCast).

SMILES strings stand for the structures. Results filed as inconclusive are left out. Calls of active or inactive are those of the source. How the source made its calls: active means hit-call score of the fitted dose curve at least 0.9, where 1 is the maximum; inconclusive means response in the unintended direction; inactive means score below 0.9.

Sequence of human Akt3 (PKBgamma) AGC Kinase, AKT3 (gene 10000) (Q9Y243 whole entry, looked up): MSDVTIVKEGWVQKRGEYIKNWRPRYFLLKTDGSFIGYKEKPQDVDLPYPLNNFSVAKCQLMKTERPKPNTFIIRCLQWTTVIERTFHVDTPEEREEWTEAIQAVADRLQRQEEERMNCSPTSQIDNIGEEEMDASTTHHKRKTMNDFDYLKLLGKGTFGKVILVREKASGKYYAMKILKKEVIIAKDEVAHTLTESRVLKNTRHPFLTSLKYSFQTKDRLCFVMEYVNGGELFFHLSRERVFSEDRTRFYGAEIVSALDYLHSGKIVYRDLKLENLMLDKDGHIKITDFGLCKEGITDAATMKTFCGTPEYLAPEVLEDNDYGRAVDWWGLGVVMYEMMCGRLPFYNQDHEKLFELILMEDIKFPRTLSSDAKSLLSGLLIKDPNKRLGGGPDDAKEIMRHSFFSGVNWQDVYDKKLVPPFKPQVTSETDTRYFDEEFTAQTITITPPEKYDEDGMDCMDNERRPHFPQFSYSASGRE

In this assay the target is human Akt3 (PKBgamma) AGC Kinase, AKT3 (gene 10000) (UniProt Q9Y243). As to the kind of experiment: ERF_FR_ENZ_hAKT3: Eurofins (ERF) Enzymatic Radiometric [Km ATP] KinaseProfiler LeadHunter Assay for human Akt3 (PKBgamma) AGC Kinase. The method, then:
ERF_FR_ENZ_hAKT3 is a biochemical, single-readout assay that uses extracted gene-proteins in a cell-free assay. Measurements were taken 0.5 hour after chemical dosing in a 96-well plate. See Akt3 (PKBgamma) Human AGC Kinase Enzymatic LANCE Assay [Km ATP], Cerep.ERF_FR_ENZ_hAKT3 is an assay component calculated from the ERF_FR_ENZ_hAKT3 assay. It is designed to measure enzyme activity using a type of enzyme reporter as detected by fluorescence intensity with LANCE technology.Data from the assay component ERF_FR_ENZ_hAKT3 was analyzed at the assay endpoint, ERF_FR_ENZ_hAKT3, in the positive analysis fitting direction relative to DMSO as the negative control and baseline of activity. Using a type of enzyme reporter, loss-of-signal activity can be used to understand changes in enzymatic activity as they relate to gene AKT3. To generalize the intended target to other relatable targets, this assay endpoint is annotated to the kinase intended target family, where the subfamily is serine/threonine kinase.
PKBb (h) is incubated with 8 mM MOPS pH 7.0, 0.2 mM EDTA, 30 uM […], 10 mM MgAcetate and [g- 33P]-ATP (specific activity and concentration as required). The reaction is initiated by the addition of the Mg/ATP mix. After incubation for 40 minutes at room temperature, the reaction is stopped by the addition of phosphoric acid to a concentration of 0.5%. […]
In the case of `O=C(/C=C/c1ccc(O)cc1)CC(=O)/C=C/c1ccc(O)cc1`, the outcome was inactive.

`COc1cc(CCC(=O)CC(=O)CCc2ccc(O)c(OC)c2)ccc1O`: the result was inactive.
